In the library only some 0.8% were active in any assay of this set; here they are far more common.
GRP78 ERSR act = qHTS for Inducers of the Endoplasmic Reticulum Stress Response (ERSR) in Human Glioma: qHTS | Potency, µM, for inactives: at the top dose activation, hits mostly activators | 420,000 compounds, 0.02% hits | U87-MG GRP78 promoter luciferase reporter, 16 h; active means well fitted activation curve with a large enough effect; further: potency means the concentration at half of the fitted maximal effect; series mostly up to about 76 µM; % of control where 0% means no effect; nearly all actives have a fitted effect of over 35% in size
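Stably transfected U87-MG human glioma cells carrying a GRP78-based luminescent sensor were seeded at 1000 cells/well, pin-dosed with compounds and incubated 16 h. Luciferase reagent was then added, and end-point luminescence was read after 10 min at room temperature.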
TRHR PAM = qHTS for Small Molecule Agonists and Allosteric Enhancers of Human TRH Receptor: Primary Screen for Enhancers | Thyrotropin-releasing hormone receptor (Homo sapiens), P34981 | TRHR cells, fluo-8 calcium fluorescence, EC20 TRH enhancement | enhancement, % at 2 µM | 360,000 compounds, 0.66% hits | AID 493056, 2011; in the data active means enhancement above about 30%; further: 0% is about no effect
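TRHR-expressing cells loaded with fluo-8 calcium dye were read kinetically (ex 480/em 530) during compound addition, then stimulated with an EC20 of TRH (10 nM final). Enhancement of the Gq-mediated intracellular calcium response was scored.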
TRPML1 inh = qHTS for Inhibitors of the Human Mucolipin Transient Receptor Potential 1 (TRPML1) | AID 624415, 2012 | 390,000 compounds, 0.02% hits | TRPML1-inducible cells, Ca2+ dye fluorescence, FDSS; hits give low values; inhibition of EC80 agonist-evoked calcium signal | Mucolipin-1 (Homo sapiens), Q9GZU1 | activity change, negative = inhibition, % (no concentration beside the values); in the data active means activity change below about -50%;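 further: stimulus is agonist 54-4 at its EC80 concentration; on the % scale 0 is the no-effect control and ±100 the full control effect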
Target sequence (Q9GZU1 whole entry, looked up): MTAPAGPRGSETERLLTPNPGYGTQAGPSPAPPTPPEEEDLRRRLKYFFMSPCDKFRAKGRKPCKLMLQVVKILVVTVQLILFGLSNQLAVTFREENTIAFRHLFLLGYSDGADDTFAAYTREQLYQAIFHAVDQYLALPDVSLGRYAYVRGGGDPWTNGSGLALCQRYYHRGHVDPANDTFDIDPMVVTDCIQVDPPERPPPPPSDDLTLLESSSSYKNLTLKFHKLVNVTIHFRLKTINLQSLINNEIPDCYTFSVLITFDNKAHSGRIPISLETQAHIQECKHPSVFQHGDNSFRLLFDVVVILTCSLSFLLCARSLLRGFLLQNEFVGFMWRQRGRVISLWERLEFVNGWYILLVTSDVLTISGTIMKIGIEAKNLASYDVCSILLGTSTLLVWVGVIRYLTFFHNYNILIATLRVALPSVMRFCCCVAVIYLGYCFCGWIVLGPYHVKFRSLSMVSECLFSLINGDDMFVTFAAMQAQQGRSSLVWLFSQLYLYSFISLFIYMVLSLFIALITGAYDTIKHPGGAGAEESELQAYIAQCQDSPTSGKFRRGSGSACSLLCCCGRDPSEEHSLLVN
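TRPML1-DL cells, Tet-induced overnight (~16 h, 37 °C) at 1,500 cells/well, were loaded with Ca8 no-wash dye plus quencher for 45-90 min at room temperature. Compounds were pinned during FDSS kinetic reading; agonist 54-4 at EC80 (4 uM final) then added.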
TRHR ag = qHTS for Small Molecule Agonists and Allosteric Enhancers of Human TRH Receptor: Primary Screen for Agonists | Thyrotropin-releasing hormone receptor (Homo sapiens), P34981 | TRHR cells, calcium flux fluo-8, FDSS agonist mode | activation, % at 2 µM | 360,000 compounds, 0.18% hits | AID 493084, 2011; in the data active means activation above about 30%; further: 0% is about no effect
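Fluo-8-loaded TRHR cells; 10 s baseline, compound added, kinetic Ca2+ fluorescence read 1/s, agonist mode.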
TRPML1 agonist = qHTS for Agonists of the Human Mucolipin Transient Receptor Potential 1 (TRPML1). 410,000 compounds, 0.12% hits. TRPML1-expressing cells, Ca2+ dye fluorescence, FDSS. activation, % (test concentration not listed). AID 624414, 2012; in the data active means activation above about 50%; further: 0% is about no effect
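Calcium fluorescence on an FDSS kinetic reader gave the read-out. Tet-induced TRPML1-DL cells were plated overnight, dye-loaded (Ca8 with quencher, 45-90 min, room temperature, dark), then read 110 s after compound addition, and again 110 s after 4uM final 54-4 (EC80).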
* = called active by the depositor; · = no result given.

SMILES | GRP78 ERSR act | TRHR PAM | TRPML1 inh | TRHR ag | TRPML1 agonist
Cc1nnc2n(c1=O)C(CS(=O)(=O)c1ccc3ccccc3c1)CS2 (configuration not stated) | -5.2% | 32.7* | 16.7 | -0.4 | 0.9
Cc1ccc(CC(NC(=O)c2ccccc2)C(=O)NCC(=O)O)cc1 (configuration not stated) | -3.3% | 35.4* | 2.2 | 0.4 | 0.2
COc1ccccc1/C=C1\Cc2ccccc2C1=O | 0.8% | 5.8 | -1.1 | -0.4 | 2.9
C=CCSc1nc(N)c(C#N)c(-c2ccc(C)cc2)c1C#N | -3.5% | 38.4* | 9.2 | 0.2 | 1.3
O=C1CC(c2ccccc2Cl)CC(O)=C1C=NCCCO (configuration not stated) | -1.5% | 34.0* | -8.4 | 0.4 | -0.3
COC(=O)c1ccccc1-c1cc(C)cc2c1OC(CNC(=O)c1cc(C)n(C)n1)C2 (configuration not stated) | -1.1% | · | · | · | ·
CCc1nc2cc(C(=O)N(C)C3CCOC3)cc(NC(=O)c3ccccc3OC)c2n1C (configuration not stated) | -2.7% | · | · | · | ·
COc1cc(/C=C2\CC/C(=C\c3ccc(OCCO)c(OC)c3)C2=O)ccc1OCCO | 0.2% | 27.9 | -28.1 | 113.6* | 106.9*
Cc1cccc(CN2CCN(CC(=O)Nc3c(C)cccc3C)S2(=O)=O)c1 | -1.9% | -0.4 | 2.1 | 35.8* | 0.5
CC(C)Cc1cc(C(=O)NCC2Cc3cc(F)cc(-c4ccccn4)c3O2)no1 (configuration not stated) | -4.4% | · | · | · | ·
COc1ccc(CNC(=O)c2ccc3c(c2)NC(=O)C(C)S3)cc1 (configuration not stated) | 7.4% | 36.1* | -17.1 | 0.0 | 0.3
CCC1(C2CCN(C(=O)c3cc4ccccc4o3)CC2)NC(=O)N(CCc2scnc2C)C1=O (configuration not stated) | 1.1% | · | · | · | ·
CC(C)Cc1nc2cc(NS(=O)(=O)N(C)C)cc(C(=O)N3CCSCC3)c2n1C | 4.1% | · | · | · | ·
O=C(Nc1ccccc1)/C(=C\c1ccc2c(c1)OCO2)NC(=O)c1ccco1 | -1.1% | 8.1 | 3.2 | -0.4 | -0.7
COc1cc(C(=O)Nc2ccccc2-c2nc(-c3ccccc3)no2)cc(OC)c1OC | 0.4% | 6.0 | 27.7 | 49.7* | 0.5
O=C(NCC1(N2CCOCC2)CCCCC1)c1cnn(-c2nccc(-c3cccs3)n2)c1C1CC1 | 2.3% | · | · | · | ·
O=C(O)c1cc(-c2ccc(/C=C3/SC(=S)N(Cc4ccccc4)C3=O)o2)ccc1Cl | 0.1% | 13.6 | 11.0 | -0.6 | 1.8
Cc1ccc(S(=O)(=O)NCC(=O)NCCc2c[nH]c3ccccc23)cc1C | -4.6% | 33.5* | -4.8 | -0.8 | -0.4
COc1ccccc1CNC(=O)c1cc(S(=O)(=O)N2CCCC(C)C2)cn1C (configuration not stated) | -2.3% | 38.2* | -2.5 | -0.8 | -0.2
Cc1ccc(CNC(=O)c2cccc(-n3cnnn3)c2)cc1 | -5.2% | 30.0* | 28.3 | 0.0 | -0.6
Cc1c(C(=O)Nc2cccc(F)c2)sc2nc(-c3cc4ccccc4oc3=O)[nH]c(=O)c12 | -2.6% | 4.1 | -1.3 | 0.0 | -0.1
COc1ccc(/C=C/C(=O)N2CCc3c(cnc(C)c3CNC(=O)c3ccsc3)C2)cc1OC | -4.7% | · | · | · | ·
Cc1cccc(C)c1NC(=O)c1ccc2c(c1)N(Cc1cccc(Cl)c1)C(=O)c1ccccc1S2=O (configuration not stated) | -4.9% | 33.0* | 39.6 | -1.7 | 4.2
COc1cc(CN2CCCC(n3cc(C(=O)N4CCCCC4)nn3)C2)cc(OC)c1 (configuration not stated) | -3.9% | · | · | · | ·
COc1ccccc1C(=O)Nc1cccc(N2CCC(NCc3cnn(-c4ccccc4)n3)CC2)c1 | -4.5% | · | · | · | ·
SMILES | GRP78 ERSR act | TRHR PAM | TRPML1 inh | TRHR ag | TRPML1 agonist
O=C(c1nc2ncccn2n1)N1CCOc2ccc(C(O)C(c3ccccc3)c3ccccc3)cc2C1 (configuration not stated) | 1.6% | · | · | · | ·
COc1ccc(OCCSc2ncccn2)cc1 | 3.6% | 30.5* | -7.7 | -0.5 | 0.4
COc1ccc(-n2c(CNC(=O)c3ccccc3C(F)(F)F)nnc2SC)cc1 | -0.2% | · | · | · | ·
Cn1cc(Br)c(C(=O)NNC(=O)c2ccccc2)n1 | -2.4% | 32.5* | -0.2 | -0.1 | -0.3
COc1ccccc1C(=O)N(Cc1cc2cc3c(cc2nc1N(C)C)OCO3)CC1CCCO1 (configuration not stated) | -2.2% | · | · | · | ·
Fc1ccc(N2CCN(Cc3ccc4c(c3)CN(Cc3cccn3-c3cccnc3)CCO4)CC2)cc1 | -0.5% | · | · | · | ·
Cc1c(C#N)c(=O)c(-[n+]2ccccc2)c([S-])n1-c1ccc(Cl)cc1 | 1.0% | 32.5* | -14.3 | 0.5 | 0.0
CCOc1ccc2oc(=O)cc(CN3CCN(c4ccccc4OC)CC3)c2c1 | -1.4% | 46.5* | 3.2 | -1.5 | -0.2
CCc1ccccc1Oc1ccc(S(=O)(=O)N2CCN(C)CC2)cn1 | -4.3% | 39.8* | -2.2 | -0.2 | 0.7
CCC(=O)/C=C1/Sc2ccccc2N1CC | -3.3% | 5.4 | -3.5 | -0.3 | 2.0
O=C(CCc1nc2ccccc2[nH]c1=O)OCc1ccc(S(=O)(=O)N2CCOCC2)cc1 | -0.8% | 35.6* | -2.3 | 0.4 | 2.1
Cc1cc(O)c(C(=O)c2cnc3c(c2)COc2ccccc2-3)cc1Cl | -1.0% | 34.6* | -4.6 | -1.5 | 2.8
CCOc1ccc(/C=C2/SC(=S)N(C(C(=O)O)c3ccccc3)C2=O)cc1OCC (configuration not stated) | -7.3% | -2.8 | -6.1 | -1.6 | 0.4
O=C(NC(CC(=O)N1CCCC(C(F)(F)F)C1)c1ccccc1)c1ccccc1Cl (configuration not stated) | -1.5% | 32.7* | -9.5 | 2.5 | 0.0
O=c1cc(-c2ccccc2)nc(Cc2c(Cl)cccc2Cl)[nH]1 | -3.6% | 31.2* | 7.4 | 0.7 | 0.7
Cc1ccc(C(=O)CCC(=O)OCC(=O)NNC(=O)c2ccccc2Cl)cc1 | -2.4% | 32.1* | 16.3 | -0.7 | 3.0
C/C=C(\C)C(=O)NCCN1Cc2ccccc2OC(c2ccccc2OC)C1 (configuration not stated) | 4.9% | · | · | · | ·
Cc1ccc(C(=O)NC(=S)Nc2ccccc2C(F)(F)F)cc1C | 3.5% | -0.7 | -9.7 | -0.7 | 4.3
CN(C)c1ccc(C(=O)C=Cc2ccc([N+](=O)[O-])cc2)cc1 | -4.5% | · | 11.2 | · | -0.2
COC(=O)C1CCN(CC(=O)Nc2ccccc2Sc2ccccc2)CC1 | -6.3% | 35.2* | 12.5 | 1.0 | 0.2
O=C(Nc1cccc(C(=O)O)c1)/C(=C\c1ccc2c(c1)OCO2)NC(=O)c1ccco1 | -1.2% | 33.4* | -17.2 | 0.7 | 0.0
